From PubChem BioAssay (NCATS) come the findings set out here.

This test has as its target Calcium and integrin-binding protein 1 (Homo sapiens) (UniProt Q99828). The test can be described thus: Primary qHTS for Identification of Calcium Integrin Binding Protein 1 (CIB1) Competitor (AID 1508620). Also: top concentration of the series differs between compounds. The procedure, abridged: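 Fluorescence polarization competition: GST-tagged CIB1 (1 uM final) preincubated with compound 15 min at room temperature, then FITC-labelled alphaIIb peptide (100 nM final) added. After 15 min at room temperature, polarization read at Ex 480/Em 540.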
(Quantitative high-throughput screening tests each substance at several concentrations.)

Inconclusive results are not listed. Entries that show only a call come without a potency. Activity calls are given as the source filed them. Calls follow the shape of the dose curve; as a rule, active = well fitted inhibition curve with a large enough effect; inconclusive = small, poorly fitted or top-dose-only effect; inactive = flat fitted curve, though single readings scatter.

Calcium and integrin-binding protein 1 (Homo sapiens), sequence (Q99828 whole entry, looked up): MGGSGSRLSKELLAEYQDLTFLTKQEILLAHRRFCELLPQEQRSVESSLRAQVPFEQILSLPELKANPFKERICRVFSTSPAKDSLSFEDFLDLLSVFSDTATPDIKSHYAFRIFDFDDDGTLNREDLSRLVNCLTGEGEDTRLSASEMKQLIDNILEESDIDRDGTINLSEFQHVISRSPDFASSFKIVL

For the compound `C[C@@H]1O[C@@H](O[C@@H]2[C@@H](O)[C@H](O[C@H]3CC[C@@]4(C)C(CC[C@]5(C)C4CC=C4[C@@H]6CC(C)(C)CC[C@]6(C(=O)O[C@@H]6O[C@H](CO)[C@@H](O)[C@H](O)[C@H]6O)CC[C@]45C)C3(C)C)O[C@H](C(=O)O)[C@H]2O)[C@H](O)[C@H](O)[C@H]1O` (some centres not stated), the Potency result was “inactive”.
On the same count and under the same terms, under `C=C[C@H]1[C@H](O[C@@H]2O[C@H](CO)[C@@H](O)[C@H](O)[C@H]2O)OC=C(C(=O)OC)[C@H]1CC(=O)O` stands “inactive”; under `C/C=C/C1=CC2=C(CO1)C(=O)C(C)(O)C(OC(=O)c1c(C)cc(OC)cc1O)C2` (configuration not stated), “inactive”.
In the case of `CC(C)=CCC/C(C)=C/Cc1ccc(O)c(C2OC(=O)c3cc(C(=O)O)cc(O)c32)c1O` (configuration not stated), the Potency entry is “inactive”.
Same read-out and setting: under `CC1(C)CCCC2(C)C1CC=C1C(=O)OC(O)C12O` (configuration not stated) stands “inactive”.
Take `COC(=O)C1(C)CCC2(C(=O)O)CCC3(C)C(=CCC4C5(C)CC(O)C(OC6OCC(O)C(O)C6O)C(C)(CO)C5CCC43C)C2C1` (configuration not stated): the Potency entry is “inactive”.
For the compound `C[C@@H]1CN(Cc2ncccn2)C[C@H]1c1nc2c(cnn2C2CCOCC2)c(=O)[nH]1`, the Potency entry is “inactive”.
For the compound `C[C@@H]1O[C@@H](O[C@H]2[C@H](O)[C@@H](O[C@@H]3O[C@H](CO)[C@@H](O)[C@H](O[C@@H]4O[C@H](CO)[C@@H](O)[C@H](O)[C@H]4O)[C@H]3O)[C@H](O[C@H]3CC[C@@]4(C)C(=CC[C@@H]5C4CC[C@@]4(C)C5C[C@@H]5OC6(CC[C@@](C)(CO[C@@H]7O[C@H](CO)[C@@H](O)[C@H](O)[C@H]7O)O6)[C@@H](C)[C@@H]54)C3)O[C@@H]2CO)[C@H](O)[C@H](O)[C@H]1O` (some centres not stated), the activity change, negative = inhibition is -1.49% [at 12.4 µM] (inactive).
As for `CC/C=C\[C@H](O)[C@H](O)C1=C(C)C(=O)[C@]2(O1)C(=O)N[C@@](OC)(C(=O)c1ccccc1)[C@@H]2O`, the Potency result was “inactive”.
For the compound `CC1(C)CC[C@]2(C(=O)O)CC[C@]3(C)C(=CCC4[C@@]5(C)CC[C@H](O[C@@H]6O[C@H](CO)[C@@H](O)[C@H](O)[C@H]6O[C@@H]6O[C@H](CO)[C@@H](O)[C@H](O)[C@H]6O)[C@@](C)(CO)C5CC[C@]43C)[C@@H]2C1` (some centres not stated), the Potency result was “inactive”.
Take `COc1c2cc(c(O)c1OC)-c1cc(ccc1O)CCC(O)CCCC2` (configuration not stated): the Potency result is “inactive”.
Consider `COC(=O)CC1CC(c2ccc(O)cc2)=NO1` (configuration not stated), for which the Potency result is “inactive”.
On to `CC(=O)N[C@@H](C(=O)O[C@H]1CCC(C)(C)[C@@H]2CCC3=C(COC3=O)[C@@]12C)C(C)C`, for which the Potency result is “inactive”.
The same measure, in the same setting: the same measure for `COc1cc(O)c2c(c1)C1=CC(O)C(O)CC1(C)OC2=O` (configuration not stated): “inactive”; for `CC1CCC2C(C)(C)[C@@H](O)CC[C@]2(C)C12Cc1c(O)cc3c(c1O2)CN(C(CCC(=O)O)C(=O)O)C3=O` (some centres not stated): “inactive”; for `Cc1cc(C)c(Nc2ccnc(Nc3ccc(C#N)cc3)n2)c(C)c1`: “inactive”.
On the same count and under the same terms, under `CC(=O)OC[C@H]1O[C@H](O[C@]2(CO)O[C@H](CO)[C@@H](OC(=O)/C=C/c3ccccc3)[C@@H]2O)[C@H](O)[C@@H](O)[C@@H]1O` stands “inactive”; under `COc1ccc(F)cc1-c1cc(NC(=O)[C@@H]2CCCNC2)ncc1Cl`, “inactive”.
As for `CCC(C)C(=O)OC1CC(O)C23C4OCC5(C(O)CC2C1(C)C(O)O4)C3C(=O)CC1(C)C(c2ccoc2)CC2OC215` (configuration not stated), the Potency result is “inactive”.
Same read-out and setting: the same measure for `O=C(Nc1ccc(Cl)cc1F)c1ccccc1O`: “inactive”; for `CC(C)CNCc1ccc(-c2ccccc2S(=O)(=O)N2CCCC2)cc1`: “inactive”; for `O=S(=O)(NC1CCC(c2cc(F)ccc2F)(S(=O)(=O)c2ccc(Cl)cc2)CC1)C(F)(F)F` (configuration not stated): “inactive”.
For the compound `CC(=O)O[C@H]1[C@H](O[C@H]2[C@@H]3C=CO[C@@H](O[C@@H]4O[C@H](CO)[C@@H](O)[C@H](O)[C@H]4O)[C@@H]3[C@@]3(CO)O[C@@H]23)O[C@@H](C)[C@H](OC(=O)/C=C/c2ccccc2)[C@H]1OC(=O)/C=C/c1ccccc1`, the Potency result was “inactive”.
The same measure, in the same setting: the same measure for `Cc1[nH]c2ccccc2c1CCNC(=O)c1ccccc1F`: “inactive”.
Still for that read-out and setting: under `Cc1ccc(Cc2c(C)nc3nc(SCC(=O)NCCN4CCNCC4)nn3c2C)cc1` stands “inactive”.
Regarding `CC1(C)CC[C@]2(C(=O)O[C@@H]3O[C@H](CO)[C@@H](O)[C@H](O)[C@H]3O)CC[C@]3(C)C(=CCC4[C@@]5(C)C[C@@H](O)[C@H](O)[C@](C)(C=O)C5CC[C@]43C)[C@@H]2[C@@H]1O` (some centres not stated), the Potency result was “inactive”.
In the case of `CCC(C)C(=O)O[C@H]1CCC=C2C=C[C@H](C)[C@H](CC[C@@H](O)C[C@@H](O)CC(=O)O)[C@H]21` (some centres not stated), the Potency entry is “inactive”.
